IDH1 R132H inh = qHTS for Inhibitors of mutant isocitrate dehydrogenase 1 (IDH1): qHTS | IDH1-R132H enzyme, NADPH consumption, diaphorase/resazurin fluorescence | AID 602179, 2012 | hit rate 0.093% among 390,000 | Potency, µM (doses to about 76.6 µM), without a hit: at the top dose activity change, negative = inhibition, hits mostly inhibitors; further: potency means the concentration at half of the fitted maximal effect; on the % scale 0 is the no-effect control and ±100 the full control effect; nearly all actives have a fitted effect of over 65% in size
Target sequence (O75874 whole entry R132H, stated change not applied): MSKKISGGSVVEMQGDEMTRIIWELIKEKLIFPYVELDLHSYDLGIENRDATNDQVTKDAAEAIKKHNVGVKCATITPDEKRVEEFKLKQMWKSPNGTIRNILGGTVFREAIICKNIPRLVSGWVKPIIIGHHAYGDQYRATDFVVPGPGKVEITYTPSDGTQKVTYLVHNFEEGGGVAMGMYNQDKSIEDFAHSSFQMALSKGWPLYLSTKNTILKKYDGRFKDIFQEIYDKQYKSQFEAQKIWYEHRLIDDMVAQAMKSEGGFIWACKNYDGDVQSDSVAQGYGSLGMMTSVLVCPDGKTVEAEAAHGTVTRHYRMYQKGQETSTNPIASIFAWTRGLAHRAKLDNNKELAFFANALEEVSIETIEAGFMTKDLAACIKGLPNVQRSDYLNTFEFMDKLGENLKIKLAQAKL
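IDH1-R132H (0.5 ug/mL) preincubated 30 min with compound, then NADPH (0.016 mM) and alpha-KG (2 mM) added; 80 min at RT, pH 7.5. Remaining NADPH coupled via diaphorase/resazurin to fluorescence (540/590 nm); concentration-response curves normalized to no-enzyme control.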
A549 tox = Nrf2 qHTS screen for inhibitors: counterscreen for cytotoxicity; A549 ARE-Fluc cells, CellTiter-Fluor viability, 18-24 h; hit rate 0.16% among 390,000; Potency, µM (series often up to 46 µM), for the others: top-dose activity change, negative = cytotoxicity, usual class: inhibitors; further: potency means the concentration at half of the fitted maximal effect; on the % scale 0 is the no-effect control and ±100 the full control effect
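Cytotoxicity counterscreen: CellTiter-Fluor fluorescence was measured in A549 ARE_Fluc cells after 18-24 h of compound exposure in a concentration series. The subsequent BugLite luminescent read reports ARE-luciferase activity.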
Nrf2 block = Nrf2 qHTS screen for inhibitors. A549 ARE-Fluc reporter, luciferase luminescence, 18-24 h. Potency, µM (highest dose often 46 µM), without a hit: top-dose activity change, negative = inhibition, actives largely listed as inhibitors. hit rate 2.1% among 360,000; further: potency means the concentration at half of the fitted maximal effect; on the % scale 0 is the no-effect control and ±100 the full control effect; nearly all actives have a fitted effect of over 60% in size
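Nrf2 function is reported as luminescence of an ARE-controlled luciferase in A549 cells. Compounds were tested at several concentrations, and a CellTiter-Fluor read on the same wells flagged cytotoxicity.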
Nrf2 activator = qHTS of Nrf2 Activators; Potency, µM (doses to about 46.1 µM), for inactives: at the highest dose activation, most hits filed as activators; hit rate 0.31% among 410,000; AID 624171, 2012; AREc32 ARE-luciferase reporter (MCF7-derived line), luminescence, 24 h; further: potency means the concentration at half of the fitted maximal effect; % of control where 0% means no effect; nearly all actives have a fitted effect of over 65% in size
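Quantitative high-throughput format: AREc32 reporter cells, 1000 per well, received compound by pin transfer and were incubated 24 hr at 37 deg C, 5% CO2, before Steady-Glo luminescence detection.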
Giardia kill = Small Molecules that selectively kill Giardia lamblia: qHTS; AID 540267, 2011; activity change, % at 7.66 µM, hits read low; hit rate 0.15% among 340,000; Giardia lamblia trophozoite viability; in the data active means activity change below about -80%; inconclusive means between about -30% and that limit;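 further: parasites exposed to compound for two days anaerobically before the ATP read; on the % scale 0 is the no-effect control and ±100 the full control effect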
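Giardia lamblia trophozoites (100 cells/well) were incubated with compounds for 48 h at 37 deg C under anaerobic conditions. Viability was read as ATP content by one-step luminescence after 15-30 min at room temperature.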
Anesthetic bind = qHTS Assay for Identification of Novel General Anesthetics; Ferritin light chain (Equus caballus), P02791; apoferritin/1-aminoanthracene competitive binding, fluorescence; Potency, µM (series often up to 77.5 µM), inactives show top-dose activity change, negative = displacement, actives largely listed as inhibitors; hit rate 0.074% among 350,000; further: potency means the concentration at half of the fitted maximal effect; on the % scale 0 is the no-effect control and ±100 the full control effect; nearly all actives have a fitted effect of over 20% in size
Target sequence (P02791 2-175 limits assumed): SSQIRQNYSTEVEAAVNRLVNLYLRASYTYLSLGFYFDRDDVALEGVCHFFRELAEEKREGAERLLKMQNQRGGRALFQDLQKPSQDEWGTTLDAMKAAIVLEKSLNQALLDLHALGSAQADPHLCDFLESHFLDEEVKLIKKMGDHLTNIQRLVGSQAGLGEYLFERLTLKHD
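Horse-spleen apoferritin (10 uM) in 50% saturated 1-aminoanthracene in PBS was incubated 10 min at room temperature with compound. Fluorescence (ex 380, em 535 nm) was normalized to free and bound 1-AMA, with concentration-response fitted by a four-parameter Hill equation.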
* marks the source's active call; other numbers are inactive results; ? = inconclusive; / = not tested or not shown; [ ] = another dose, or the depositor's remark. An excerpt weighted towards active compounds, which were near 2.3% of everything screened. Unless noted, the call rests on the fitted dose curve; in most records, active means well fitted curve in the direction sought with a large enough effect; inconclusive means small, poorly fitted or top-dose-only effect, or another doubt; inactive means no such curve, though single readings can be large; an effect the other way counts as inactive or inconclusive.

SMILES | IDH1 R132H inh | A549 tox | Nrf2 block | Nrf2 activator | Giardia kill | Anesthetic bind
Cc1ccc(C(=O)CSC2=C(C#N)C(c3ccco3)C3=C(CC(C)(C)CC3=O)N2)cc1 (configuration not stated) | 1% | ? | 16µM* | 6% | -13 | -9%
O=C1c2[nH]nc(-c3ccccc3O)c2C(c2cccc(O)c2)N1Cc1ccncc1 (configuration not stated) | 2% | 1% | 15% | -1% | / | -5%
O=C(COC(=O)c1ccc[nH]c1=O)Nc1ccc(S(=O)(=O)N2CCCC2)cc1 | 3% | -25% | 0% | 0% | 6 | -7%
CC(C)CNC(=O)c1cccc(NC(=O)c2ccc(Cl)c([N+](=O)[O-])c2)c1 | -3% | ? | 26µM* | ? | -2 | ?
Nc1[nH]n2c(=O)c3c(nc2c1N=Nc1ccccc1)CCCC3 | 10% | 13µM* | / | 0% | -2 | ?
Cc1ccc(S(=O)(=O)N(C)c2ccc(C(=O)Nc3ccc(C)cn3)cc2)cc1 | 18% | -23% | 12µM* | 2% | 34 | /
COc1ccc(CNC(=O)C2CCN(C(=O)c3ccc(-n4ccc5ccccc54)s3)CC2)cc1 | 2% | -25% | 21µM* | 3% | / | 100%
O=C/C(=C\Nc1ccccn1)c1nc2cc(Cl)ccc2o1 | 0% | 3% | 26% | 23% | -12 | -4%
Nc1nc(-c2ccccc2)c(N=Nc2cccc3ccccc23)s1 | 12% | 16µM* | -8% | 24% | -10 | ?
CCC1(c2ccc(O)cc2)NC(=O)NC1=O (configuration not stated) | / | / | / | / | / | 0%
O=c1oc2ccccc2cc1-c1csc(Cc2nc(-c3ccc(Cl)cc3)cs2)n1 | 0% | -1% | 21µM* | 0% | 10 | -7%
CC1CCN(C(=O)CSc2nc3c(cnn3-c3ccc(Cl)cc3)c(=O)[nH]2)CC1 | 1% | 2% | -7% | -1% | 10 | -7%
CCOC(=O)C(=O)N1CCC(Cc2ccccc2)CC1 | 5% | 6% | -2% | 2% | 13 | -15%
O=C(Nc1ccc(OC(F)F)c(Cl)c1)Nc1ccc2c(c1)OCO2 | 6% | -25% | ? | -1% | -5 | -11%
O=C(CCl)Nc1cc2[nH]c(=O)[nH]c2cc1Br | 4% | 23µM* | 21µM* | ? | 2 | -4%
CCN(CC)S(=O)(=O)c1cc(NC(=O)C(C)N2CCc3ccccc32)ccc1C (configuration not stated) | -13% | -17% | ? | 5% | -26 | -12%
CC(NC(=O)COC(=O)CCc1ccccc1)c1ccccc1 (configuration not stated) | 5% | 23µM* | ? | 0% | 11 | -11%
COc1ccccc1NC(=S)N(Cc1ccccc1)Cc1ccccn1 | 4% | 1% | ? | -1% | -20 | -6%
C[N+]1=C(/C=C/Nc2ccccc2Cl)C(C)(C)c2ccccc21 | 7% | -19% | ? | 4% | -2 | -13%
COc1ccc(S(=O)(=O)c2cn(CC(=O)Nc3cc(C)ccc3C)c3ccccc3c2=O)cc1 | 7% | 9% | 11% | -1% | / | -3%
Cc1cc(NC(=O)c2cccc(S(=O)(=O)N(C)C)c2)n(-c2ccccn2)n1 | 1% | -12% | 26µM* | 0% | -20 | -7%
COc1ccc(Cl)cc1NC(=O)Nc1cccc([N+](=O)[O-])c1C | 3% | -18% | 13µM* | 0% | -4 | -8%
O=C(N=Nc1c(O)[nH]c2ccccc12)c1ccc2c(c1)OCO2 | 8% | -10% | ? | 14% | -82* | -4%
c1cnc2c(c1)ccc1cccnc12 | -2% | ? | 5.8µM* | 10% | 32 | -5%
C=CCNc1nc2c(c(=O)n(C)c(=O)n2C)n1Cc1ccc(F)cc1 | 1% | 0% | 8.2µM* | -1% | -2 | 3%
SMILES | IDH1 R132H inh | A549 tox | Nrf2 block | Nrf2 activator | Giardia kill | Anesthetic bind
COc1ccc(CNC(=O)CCc2c(C)nc3cc(-c4ccccc4OC)nn3c2C)cc1 | 0% | 14% | -25% | -1% | -11 | -5%
CC(=O)N1CCCc2cc(S(=O)(=O)N3CCCC(C(=O)Nc4cccc(Cl)c4C)C3)ccc21 (configuration not stated) | -13% | 0% | / | 6% | / | -2%
Nc1c(C(=O)NCc2ccco2)c2nc3ccccc3nc2n1CCc1ccccc1 | -19% | 5% | ? | 1% | 11 | 50%
Cc1ccc(NC2=C/C(=N/S(=O)(=O)c3cccs3)c3ccccc3C2=O)cc1 | 13% | ? | ? | -3% | -24 | -10%
Cc1cc2c(s1)c1cnn(Cc3c(F)c(F)c(C)c(F)c3F)c(=O)c1n2C | / | -4% | 10% | / | / | /
COc1ccc(/C=N/OCC(=O)NC(c2ccccc2)c2ccccc2)cc1OC | 0% | 0% | 5.8µM* | 5% | ? | 4%
CC(=O)c1ccc(-n2nnnc2SCC(=O)Nc2cccc(NC(=O)c3ccco3)c2)cc1 | -1% | -13% | 23µM* | 7% | -9 | ?
CCc1ccc2occ(CC(=O)Nc3ccc(C)c(C)c3)c2c1 | 18% | 4% | 3% | 2% | / | -1%
Cn1cccc1CC(=O)N/N=C/c1cccc2ccccc12 | 12% | -2% | 4% | 9% | 9 | -11%
Nc1ccc(-c2n[nH]c(=O)c3ccccc23)cc1N | 0% | 0% | 16µM* | 3% | -4 | 0%
O=C1CCc2cc(S(=O)(=O)Nc3cccc(-c4ccccc4)c3)ccc2N1 | / | -5% | ? | / | / | /
Cc1cc(C(=O)COC(=O)c2ccccc2O)c(C)n1Cc1cccs1 | 8% | ? | 6.5µM* | -3% | ? | -6%
COc1ccc([C@H]2CN(CCc3ccccc3)C(=O)[C@@H]2CC(=O)Nc2ccccc2)cc1 | 4% | / | / | 5% | / | /
CCCCCOc1ccccc1CN1C(=O)C(=O)c2cc(C)ccc21 | -6% | 2% | 3% | 0% | / | 49%
COc1ccc(CCNC(=O)c2cc3sc(Cl)cc3n2C)cc1OC | 10% | -3% | 26µM* | 2% | -5 | 2%
COc1ccc(NC(=O)c2c(C)oc3ccc(O)c(CN4CCCCCC4)c23)cc1Cl | 5% | 5% | ? | 0% | / | 2%
O=C1CN(C(=O)c2ccc(Br)o2)C(c2ccc(F)cc2)c2cc(F)ccc2N1 (configuration not stated) | 6% | -19% | 16µM* | 2% | -7 | 2%
